# A selection: hits, their analogues and other compounds. The true share with any hit is near 6.1%.
# D1 potentiator = enhances dopamine response at the human D1 receptor | P21728 | HEK293 TREx D1 cells, calcium flux, dopamine EC20 potentiation | potentiation, % at 10 µM | actives 0.036% (n = 360,000); in the data active = potentiation above about 30%; note: 0% is about no effect
# D1 agonist = activates the human D1 dopamine receptor. P21728. HEK293 T-REx D1 cells, calcium flux, agonist mode. activation, % at 2 µM. actives 1% (n = 360,000). AID 504660; in the data active = activation above about 30%; note: 0% is about no effect
#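 Inducible HEK293 T-REx D1 cells, force-coupled to calcium signalling, were plated at 4000 cells/well with tetracycline and held overnight at 30 C. After no-wash calcium dye loading, compound-evoked calcium rise over 180 s flagged agonists.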
# DRD3 antagonist = antagonists of human D3 dopamine receptor | P35462 | D3R cells, DiscoveRx beta-arrestin luminescence, antagonist mode; active compounds read low | max response, negative = inhibition, % | actives 2.5% (n = 360,000); in the data active = max response below about -50%; inconclusive = no clear call, values can overlap the other calls; note: % is set by controls: 0 for no effect and ±100 for the full control effect
#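 Cells expressing the human receptor were seeded at 1500 cells/well, incubated overnight at 37 degrees C in 5% CO2, then exposed to library compounds with dopamine controls for 90 minutes at 37 degrees C before luminescent detection.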
# D1 antagonist = antagonists of human D1 dopamine receptor | activity change, negative = inhibition, % at 10 µM | P21728 | AID 504652 | actives 3.2% (n = 360,000) | HEK293 TREx D1 cells, calcium flux, dopamine EC80; active compounds read low; in the data active = activity change below about -30%; note: % is set by controls: 0 for no effect and ±100 for the full control effect
#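 Tetracycline-induced HEK293 T-REx cells with force-coupled D1 receptor were loaded with a no-wash calcium dye. Compound was added after a 10 s baseline and read kinetically for 180 s; EC80 dopamine was then added and calcium flux followed another 180 s.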
# D3 ag = activates the human D3 dopamine receptor; P35462; D3R DiscoveRx beta-arrestin cells, luminescence, 90 min; max activation, %; actives 0.58% (n = 410,000); in the data active = max activation above about 30%; note: 0% is about no effect
#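 Agonist mode: compounds and dopamine controls were applied to plated cells for 90 min at 37 degrees C after an overnight attachment at 1500 cells/well. Luminescent read-out followed 30 - 60 minutes at room temperature with DiscoveRx detection reagent.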
# ERG-DNA inh = inhibitors of human ERG Ets domain-DNA interaction | Potency, µM (titrated, usually from 76.9 µM), without a hit: at the top dose FP activity, negative = inhibition, hits mostly inhibitors | fluorescence polarization, His-ERG Ets domain / labelled DNA | actives 0.028% (n = 370,000); active = well fitted inhibition curve with a large enough effect in the polarisation, with a control signal flat; inconclusive = small, poorly fitted or top-dose-only effect, or effect the other way, or a change in a side signal; inactive = no such curve, though single readings can be large or run the other way; the % refers to the polarisation;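 note: polarization taken with two DNA probes labelled with fluorescein and Texas red; potency is the fitted concentration of half-maximal effect; % of control where 0% means no effect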
# Target sequence (P11308 whole entry, looked up, the tested form may be a part): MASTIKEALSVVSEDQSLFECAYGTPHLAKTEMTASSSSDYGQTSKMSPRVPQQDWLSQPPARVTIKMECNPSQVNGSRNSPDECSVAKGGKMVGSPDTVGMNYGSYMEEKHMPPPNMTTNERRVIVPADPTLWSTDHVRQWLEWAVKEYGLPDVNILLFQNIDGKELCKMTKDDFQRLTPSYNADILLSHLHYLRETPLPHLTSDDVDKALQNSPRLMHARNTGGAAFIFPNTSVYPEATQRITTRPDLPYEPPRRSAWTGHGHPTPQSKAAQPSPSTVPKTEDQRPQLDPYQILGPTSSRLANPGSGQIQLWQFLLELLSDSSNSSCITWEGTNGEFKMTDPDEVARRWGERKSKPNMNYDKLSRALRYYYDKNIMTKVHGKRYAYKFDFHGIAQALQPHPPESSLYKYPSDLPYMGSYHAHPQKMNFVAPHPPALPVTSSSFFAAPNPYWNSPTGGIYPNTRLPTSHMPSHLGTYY
#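 His-tagged ERG Ets domain (1 uM in the protein solution; 300mM KCl, 50mM Tris-HCl, 1mM EDTA, 1mM DTT, pH 7.5) received compound, then a probe mix of 5 nM fluorescein-DNA and 100nM Texas-615-DNA. Fluorescence polarization was read for both dyes.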
# * marks the source's active call; other numbers are inactive results; ? = inconclusive; nt = not tested or not shown; ! = not confirmed by another sample.
SMILES,D1 potentiator,D1 agonist,DRD3 antagonist,D1 antagonist,D3 ag,ERG-DNA inh
Cc1ccc(N(CC(=O)NCCSCc2ccco2)S(=O)(=O)c2ccc(C)cc2)cc1,-2.4,14.4,5.3,-37.9*,-1.3,-5.8%
CC(CN(C)Cc1ccccc1)OC(=O)c1ccc(F)cc1 (stereo unspecified),8.0,1.7,-69.2*,16.7,-12.7,-4.0%
CC(=O)c1ccc(NC(=O)COC(=O)c2c3c(nc4ccccc24)/C(=C\c2cccs2)CCC3)cc1,0.9,10.5,-5.8,-6.8,-1.0,2.6%
CCn1c(=O)c(C(=O)Nc2nc3ccccc3[nH]2)c(O)c2ccccc21,-7.5,1.2,-61.7*,0.5,4.2,4.7%
NS(=O)(=O)c1cccc(NC(=O)CSc2nnc(C3CC3)n2-c2ccccc2)c1,nt,nt,10.2,nt,-11.3,-3.4%
CCC(C)NCCOCCOc1ccccc1-c1ccccc1 (stereo unspecified),-8.3,5.1,-68.5*,-1.0,-27.1,2.1%
COc1ccc(S(=O)(=O)NCc2ccc3c(c2)cc(C)n3C)cc1,-6.0,9.9,7.9,-8.4,-1.3,35.5µM*
Cc1ccc(NC(=S)N2CCC(c3ccccc3)C2)c(Cl)c1 (stereo unspecified),-5.9,3.1,1.4,-1.7,-13.9,-10.9%
COc1ccc(CCNC(=O)c2cc3c(=O)n(C)c4ccccc4c3n2C)cc1OC,-0.1,1.5,33.0,-13.6,10.5,-17.6%
COc1cc(NC(=O)CCc2c(C)n(C)c3cc(-c4ccccc4C)nn3c2=O)cc(OC)c1OC,-3.2,1.4,nt,0.4,3.2,-2.9%
Cc1cc(C)cc(N2C(=O)N(Cc3cccc(F)c3)c3ccccc3S2(=O)=O)c1,-3.1,4.7,nt,-26.2,2.8,-6.9%
Cc1noc(C)c1COc1ccccc1C(=O)N(C)CC(=O)Nc1ccc(Cl)c(Cl)c1,-14.2,4.8,24.9,-23.8,1.5,-2.9%
Cc1csc2c(N3CCN(C(=S)Nc4ccc(F)cc4F)CC3)ncnc12,-7.2,39.8*,17.3,-42.1*,19.0,1.6%
Cc1cc(Br)ccc1NC(=O)CSc1nnc(CN2CCOCC2)n1C,0.1,-0.6,0.6,-4.0,0.1,-11.9%
Cc1ccc(S(=O)(=O)NCCc2c[nH]c3ccccc23)cc1,-6.0,4.4,-1.3,-19.4,-2.3,1.5%
C#CCOCCOCCOCCNc1nc(N2CCN(C(=O)[C@H]([C@@H](C)CC)n3cc([C@@H](N)Cc4ccc(O)cc4)nn3)CC2)nc(N2CCN(C(=O)[C@H](Cc3cc4ccccc4[nH]3)n3cc([C@@H](N)CC(C)C)nn3)CC2)n1,-5.7,-0.6,-50.3*,-14.7,-10.2,-3.1%
CCC(CCCO)CCC[C@H](C)CCC1OCCO1 (stereo partly specified),2.3,0.9,?,nt,-32.1,10.2%
CCN(C(=O)Cn1nc(Cc2ccncc2)c2ccccc2c1=O)c1cccc(Cl)c1,-1.5,-0.1,nt,-83.4*,8.6,-0.1%
C=CCn1c(=O)[nH]c2nc3cc(N=CN(C)C)c(C)cc3nc2c1=O,2.4,56.7*,11.2,-3.1,0.3,3.9%
CC1(C)CCc2cc(-c3ccn(S(=O)(=O)c4ccccc4Cl)n3)ccc2O1,2.9,0.5,14.6,-15.9,9.0,-3.1%
CC(=O)c1ccc(C(=O)Nc2ccc3c(c2)C(=O)NC3=O)cc1,-8.3,-0.3,?,-35.2*,-5.4,11.4%
CCOC(=O)C1CCC(CN(Cc2c(Cl)cccc2Cl)S(=O)(=O)c2ccc(F)cc2)CC1 (stereo unspecified),-1.0,8.6,nt,-38.0*,1.3,-1.0%
COc1ccc(C2=Cc3ccc(OC(C)=O)cc3OC2)cc1,nt,nt,55.6,nt,9.1,nt
O=c1[nH]c2ccccc2nc1/C=C(\O)c1cccs1,5.5,279.5*,3.3,-6.0,2.9,4.0%
CC12CCC(=O)N1C(C(=O)N1CCN(c3cccc(Cl)c3)CC1)CS2 (stereo unspecified),nt,9.0,10.7,-60.9*,23.4,4.1%
SMILES,D1 potentiator,D1 agonist,DRD3 antagonist,D1 antagonist,D3 ag,ERG-DNA inh
O=C(CSc1nnc(NC(=O)c2ccco2)s1)Nc1ccc2c(c1)OCCO2,-2.6,-1.1,-20.4,-10.8,4.3,-0.2%
CCOC(=O)C1(C(=O)OCC)COC(=O)C1CN1Cc2cc3ccccc3nc2C1 (stereo unspecified),nt,nt,?,nt,-13.6,nt
O=C(CN1C(=O)COc2ccc(S(=O)(=O)N3CCOCC3)cc21)Nc1cccc(Cl)c1,0.1,1.5,?,-3.7,-3.0,-3.7%
COc1ccc([C@H]2CC(=O)C=C(c3cccc(OC(F)(F)F)c3)C2)cc1,8.9,7.1,-25.5,-30.1*,1.7,-1.1%
Cc1ccc(NC(=O)c2ccc(NC(=O)C3CCCCC3C(=O)O)cc2)cc1 (stereo unspecified),2.1,1.4,-6.8,-8.2,-9.4,19.8%
CCC(=O)c1ccc(OCc2ccc(C#N)cc2)cc1,-2.5,-0.5,-12.1,-36.8*,-3.5,7.3%
Cc1cccc(CS(=O)(=O)Cc2ccc(C(=O)NCCN3CCCCC3C)o2)c1 (stereo unspecified),3.5,6.2,-11.9,-6.5,-9.5,-3.0%
O=c1oc(-c2cccs2)nc2c1cnn2-c1ccccc1,-1.1,2.2,-56.2*,15.3,0.0,-4.3%
COc1ccc(-c2noc(-c3ccc(N4CCOCC4)c([N+](=O)[O-])c3)n2)cc1OC,3.7,17.6,nt,-12.4,1.2,5.2%
CO/N=C/C1C(=O)NN=C1c1ccccc1 (stereo unspecified),-0.9,-1.1,2.6,18.7,1.7,-10.1%
Cc1ccccc1C(=O)Nc1nnc(-c2ccc(F)cc2)o1,-0.4,-0.7,-20.6,-37.0*,-16.9,-8.0%
Cc1ccc(C)c(OCCC(=O)OCC(=O)Nc2ccc(C)c(S(=O)(=O)N3CCCCC3)c2)c1,-16.4,13.7,21.8,-31.6*,4.5,3.8%
CCC1Nc2ncnc(N3CCCCC3)c2N(Cc2ccc(OC)cc2)C1=O (stereo unspecified),nt,nt,-63.7*!,nt,-27.3,6.6%
O=c1cc(-c2ccccc2)nc(SCc2ccccc2)[nH]1,6.2,1.4,-54.8*,14.3,8.7,-5.0%
CCCc1cc(=O)oc2c3c(cc(OCC(=O)NCCN4CCOCC4)c12)OC(C)(C)CC3,-1.9,-1.4,-56.5*,-7.1,-47.8,-2.8%
O=C(N/N=C/c1cc([N+](=O)[O-])ccc1O)C1CC1,-3.0,2.5,-86.2*,-4.1,-27.2,1.3%
O=C(C1CC1)N1CCc2cc(S(=O)(=O)N(CCO)Cc3ccccc3)ccc21,-4.8,11.4,6.7,-39.5*,-7.1,-14.3%
O=C(CN1C(=O)CCc2cc(S(=O)(=O)N3CCOCC3)ccc21)NCc1ccccc1,0.5,4.0,nt,10.1,7.5,1.5%
COc1ccc(CCN2C(=O)CSC2c2cccc([N+](=O)[O-])c2)cc1OC (stereo unspecified),-4.3,-1.8,2.1,-30.2*,-9.2,0.4%
O=C(O)c1cccc2c1/C(=N/Nc1ccc([N+](=O)[O-])cc1[N+](=O)[O-])c1ccccc1-2,3.0,2.5,-53.9*,1.2,-6.5,11.9%
